Experimental data as given in the supplement of paper PMC11732987, “Enantioselective OTUD7B fragment discovery through chemoproteomics screening and high-throughput optimisation” (Communications Chemistry, 2025).

Assays:
Assay in all cases: log2 ratio of Biotin-Ahx-Ub-VS probe labelling (fragment/DMSO); higher = less target engagement (more negative = stronger competition), active = hit call of the paper (q ≤ 0.05, log2 ratio ≤ -1)
Settings in all cases: compound concentration: 200 uM; treatment time: 3 h
USP34 = USP34 (UniProt Q70CQ2)
Chain of USP34 (Q70CQ2 whole entry, the tested form may be a part): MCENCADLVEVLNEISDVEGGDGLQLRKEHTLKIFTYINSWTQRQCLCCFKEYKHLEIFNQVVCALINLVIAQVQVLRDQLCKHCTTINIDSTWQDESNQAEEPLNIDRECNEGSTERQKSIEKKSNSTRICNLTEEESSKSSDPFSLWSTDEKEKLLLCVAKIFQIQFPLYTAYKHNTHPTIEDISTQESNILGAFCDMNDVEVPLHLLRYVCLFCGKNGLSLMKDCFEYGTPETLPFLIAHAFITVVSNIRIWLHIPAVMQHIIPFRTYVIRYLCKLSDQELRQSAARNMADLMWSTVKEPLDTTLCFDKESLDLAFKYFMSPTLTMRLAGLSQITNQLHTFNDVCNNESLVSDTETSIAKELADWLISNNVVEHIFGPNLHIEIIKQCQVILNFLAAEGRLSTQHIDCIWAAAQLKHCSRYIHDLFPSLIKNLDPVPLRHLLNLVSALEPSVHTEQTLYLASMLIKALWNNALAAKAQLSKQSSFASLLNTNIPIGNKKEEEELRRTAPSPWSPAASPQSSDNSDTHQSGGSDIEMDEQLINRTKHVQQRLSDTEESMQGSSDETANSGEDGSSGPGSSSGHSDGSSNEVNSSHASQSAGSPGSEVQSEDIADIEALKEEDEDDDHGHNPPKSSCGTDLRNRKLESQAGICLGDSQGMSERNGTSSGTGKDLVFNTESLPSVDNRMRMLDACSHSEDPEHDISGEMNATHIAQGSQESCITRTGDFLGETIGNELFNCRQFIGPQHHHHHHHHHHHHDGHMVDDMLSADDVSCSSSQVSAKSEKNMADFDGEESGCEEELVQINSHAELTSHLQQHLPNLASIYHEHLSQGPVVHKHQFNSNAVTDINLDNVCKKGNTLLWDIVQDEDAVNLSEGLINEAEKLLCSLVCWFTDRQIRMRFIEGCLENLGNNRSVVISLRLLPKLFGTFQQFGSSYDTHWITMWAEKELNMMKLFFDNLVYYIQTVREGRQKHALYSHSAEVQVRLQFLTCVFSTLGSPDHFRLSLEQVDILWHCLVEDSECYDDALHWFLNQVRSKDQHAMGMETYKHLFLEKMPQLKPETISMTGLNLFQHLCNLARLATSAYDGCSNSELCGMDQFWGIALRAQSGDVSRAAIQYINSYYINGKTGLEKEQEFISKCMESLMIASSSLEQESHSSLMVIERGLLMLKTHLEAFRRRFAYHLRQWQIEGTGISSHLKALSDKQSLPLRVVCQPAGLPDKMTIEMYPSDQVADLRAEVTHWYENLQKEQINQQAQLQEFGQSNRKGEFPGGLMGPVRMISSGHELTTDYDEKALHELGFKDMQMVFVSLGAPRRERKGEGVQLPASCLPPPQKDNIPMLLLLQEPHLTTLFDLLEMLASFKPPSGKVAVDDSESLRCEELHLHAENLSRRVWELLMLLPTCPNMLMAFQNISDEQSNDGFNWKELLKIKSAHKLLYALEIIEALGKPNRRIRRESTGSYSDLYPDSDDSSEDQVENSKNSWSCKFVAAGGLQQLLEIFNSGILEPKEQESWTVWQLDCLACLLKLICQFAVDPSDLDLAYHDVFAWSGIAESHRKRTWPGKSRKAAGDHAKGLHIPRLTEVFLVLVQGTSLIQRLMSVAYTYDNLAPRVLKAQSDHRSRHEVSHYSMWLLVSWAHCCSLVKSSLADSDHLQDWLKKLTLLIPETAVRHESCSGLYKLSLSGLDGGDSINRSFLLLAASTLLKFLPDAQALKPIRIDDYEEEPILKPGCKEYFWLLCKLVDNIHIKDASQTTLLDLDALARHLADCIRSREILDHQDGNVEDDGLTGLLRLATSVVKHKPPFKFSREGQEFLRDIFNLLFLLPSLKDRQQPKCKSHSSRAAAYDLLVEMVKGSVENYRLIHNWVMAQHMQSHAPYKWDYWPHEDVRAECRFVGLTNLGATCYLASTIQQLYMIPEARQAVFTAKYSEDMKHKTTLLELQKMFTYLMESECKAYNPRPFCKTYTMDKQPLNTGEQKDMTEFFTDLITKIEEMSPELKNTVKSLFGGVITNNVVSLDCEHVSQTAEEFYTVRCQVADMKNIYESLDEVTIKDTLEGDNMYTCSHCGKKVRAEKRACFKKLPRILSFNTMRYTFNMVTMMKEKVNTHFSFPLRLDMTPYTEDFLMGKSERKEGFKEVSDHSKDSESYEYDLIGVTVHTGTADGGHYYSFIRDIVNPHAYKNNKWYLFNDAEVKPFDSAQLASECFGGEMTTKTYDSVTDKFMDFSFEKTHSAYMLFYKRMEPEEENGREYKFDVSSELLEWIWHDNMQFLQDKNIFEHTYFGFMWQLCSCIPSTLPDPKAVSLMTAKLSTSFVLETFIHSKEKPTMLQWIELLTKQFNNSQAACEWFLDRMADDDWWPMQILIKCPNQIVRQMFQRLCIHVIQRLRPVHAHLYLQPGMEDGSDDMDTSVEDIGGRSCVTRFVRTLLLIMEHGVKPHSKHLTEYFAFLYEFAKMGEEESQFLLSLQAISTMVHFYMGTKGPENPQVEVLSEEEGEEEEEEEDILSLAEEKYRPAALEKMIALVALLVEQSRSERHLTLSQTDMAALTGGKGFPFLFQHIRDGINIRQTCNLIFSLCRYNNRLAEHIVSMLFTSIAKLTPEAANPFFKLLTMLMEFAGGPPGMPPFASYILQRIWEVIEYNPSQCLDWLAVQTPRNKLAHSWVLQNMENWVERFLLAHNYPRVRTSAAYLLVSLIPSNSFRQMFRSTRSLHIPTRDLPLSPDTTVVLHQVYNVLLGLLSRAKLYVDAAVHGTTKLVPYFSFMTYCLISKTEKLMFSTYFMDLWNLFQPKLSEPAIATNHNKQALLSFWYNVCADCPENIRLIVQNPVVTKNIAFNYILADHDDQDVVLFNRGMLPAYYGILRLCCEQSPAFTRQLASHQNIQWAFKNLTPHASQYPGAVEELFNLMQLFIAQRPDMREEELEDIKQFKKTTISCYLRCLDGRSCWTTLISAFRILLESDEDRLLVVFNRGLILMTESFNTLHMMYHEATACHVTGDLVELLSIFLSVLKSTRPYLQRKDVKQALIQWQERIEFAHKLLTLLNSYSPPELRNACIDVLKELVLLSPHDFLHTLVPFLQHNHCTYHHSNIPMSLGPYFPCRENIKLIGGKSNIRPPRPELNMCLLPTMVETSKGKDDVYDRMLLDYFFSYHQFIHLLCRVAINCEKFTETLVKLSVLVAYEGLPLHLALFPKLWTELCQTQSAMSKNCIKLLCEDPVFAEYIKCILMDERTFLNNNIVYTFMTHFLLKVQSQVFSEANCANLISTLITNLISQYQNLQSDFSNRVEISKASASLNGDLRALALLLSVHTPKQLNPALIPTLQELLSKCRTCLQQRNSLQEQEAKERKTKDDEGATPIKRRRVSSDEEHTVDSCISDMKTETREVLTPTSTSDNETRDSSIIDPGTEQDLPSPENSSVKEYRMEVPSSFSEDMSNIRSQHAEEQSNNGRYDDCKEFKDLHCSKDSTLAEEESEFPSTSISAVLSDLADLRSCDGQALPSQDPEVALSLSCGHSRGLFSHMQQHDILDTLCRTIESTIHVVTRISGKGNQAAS
Method in brief: (§1)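 Labelled DUBs were enriched with NeutrAvidin, digested with LysC and trypsin, and run by diaPASEF LC-MS/MS. The labelling used Biotin-Ahx-Ub-VS at 0.5 µM final for 1 h on HEK293T lysate (495 µg per sample) previously treated in triplicate with fragment at 200 µM or vehicle for 3 h. Values are average log2 fragment/vehicle ratios by unpaired t-test on global-median-normalised Spectronaut quantities of proteins with ≥2 unique peptides.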

USP36 = target: T1, USP36 (UniProt Q9P275)
T1 sequence (whole entry): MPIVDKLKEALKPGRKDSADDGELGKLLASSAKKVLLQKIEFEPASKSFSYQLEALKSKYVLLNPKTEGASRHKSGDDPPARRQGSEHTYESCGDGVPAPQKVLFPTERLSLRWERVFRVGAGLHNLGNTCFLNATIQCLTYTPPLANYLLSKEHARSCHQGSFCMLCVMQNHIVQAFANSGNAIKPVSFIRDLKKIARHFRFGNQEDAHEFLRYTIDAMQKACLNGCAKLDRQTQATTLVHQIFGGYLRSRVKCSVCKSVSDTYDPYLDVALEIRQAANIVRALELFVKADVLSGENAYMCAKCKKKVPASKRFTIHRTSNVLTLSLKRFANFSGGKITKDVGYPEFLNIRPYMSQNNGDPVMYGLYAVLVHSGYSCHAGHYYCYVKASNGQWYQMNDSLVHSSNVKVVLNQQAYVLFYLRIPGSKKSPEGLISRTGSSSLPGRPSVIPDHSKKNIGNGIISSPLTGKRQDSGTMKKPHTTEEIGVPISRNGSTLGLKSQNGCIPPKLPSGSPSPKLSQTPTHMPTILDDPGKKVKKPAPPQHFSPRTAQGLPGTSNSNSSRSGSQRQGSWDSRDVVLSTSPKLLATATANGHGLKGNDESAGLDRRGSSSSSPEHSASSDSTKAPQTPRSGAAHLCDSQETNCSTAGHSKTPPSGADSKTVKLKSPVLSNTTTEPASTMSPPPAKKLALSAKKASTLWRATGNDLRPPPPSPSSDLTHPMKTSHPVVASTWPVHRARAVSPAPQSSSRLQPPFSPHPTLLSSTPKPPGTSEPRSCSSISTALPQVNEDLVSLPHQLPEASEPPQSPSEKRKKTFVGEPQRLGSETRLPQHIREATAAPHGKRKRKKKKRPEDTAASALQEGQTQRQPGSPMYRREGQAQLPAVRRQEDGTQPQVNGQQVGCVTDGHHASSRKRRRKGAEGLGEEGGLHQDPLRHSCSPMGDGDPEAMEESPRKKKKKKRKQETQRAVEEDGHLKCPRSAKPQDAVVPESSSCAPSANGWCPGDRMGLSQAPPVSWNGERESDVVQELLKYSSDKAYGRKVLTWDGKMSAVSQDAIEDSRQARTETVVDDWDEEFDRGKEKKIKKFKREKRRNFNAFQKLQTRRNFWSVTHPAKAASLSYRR
Method in brief: as §1

USP38 = target: T2, USP38 (UniProt Q8NB14)
T2 sequence (whole entry): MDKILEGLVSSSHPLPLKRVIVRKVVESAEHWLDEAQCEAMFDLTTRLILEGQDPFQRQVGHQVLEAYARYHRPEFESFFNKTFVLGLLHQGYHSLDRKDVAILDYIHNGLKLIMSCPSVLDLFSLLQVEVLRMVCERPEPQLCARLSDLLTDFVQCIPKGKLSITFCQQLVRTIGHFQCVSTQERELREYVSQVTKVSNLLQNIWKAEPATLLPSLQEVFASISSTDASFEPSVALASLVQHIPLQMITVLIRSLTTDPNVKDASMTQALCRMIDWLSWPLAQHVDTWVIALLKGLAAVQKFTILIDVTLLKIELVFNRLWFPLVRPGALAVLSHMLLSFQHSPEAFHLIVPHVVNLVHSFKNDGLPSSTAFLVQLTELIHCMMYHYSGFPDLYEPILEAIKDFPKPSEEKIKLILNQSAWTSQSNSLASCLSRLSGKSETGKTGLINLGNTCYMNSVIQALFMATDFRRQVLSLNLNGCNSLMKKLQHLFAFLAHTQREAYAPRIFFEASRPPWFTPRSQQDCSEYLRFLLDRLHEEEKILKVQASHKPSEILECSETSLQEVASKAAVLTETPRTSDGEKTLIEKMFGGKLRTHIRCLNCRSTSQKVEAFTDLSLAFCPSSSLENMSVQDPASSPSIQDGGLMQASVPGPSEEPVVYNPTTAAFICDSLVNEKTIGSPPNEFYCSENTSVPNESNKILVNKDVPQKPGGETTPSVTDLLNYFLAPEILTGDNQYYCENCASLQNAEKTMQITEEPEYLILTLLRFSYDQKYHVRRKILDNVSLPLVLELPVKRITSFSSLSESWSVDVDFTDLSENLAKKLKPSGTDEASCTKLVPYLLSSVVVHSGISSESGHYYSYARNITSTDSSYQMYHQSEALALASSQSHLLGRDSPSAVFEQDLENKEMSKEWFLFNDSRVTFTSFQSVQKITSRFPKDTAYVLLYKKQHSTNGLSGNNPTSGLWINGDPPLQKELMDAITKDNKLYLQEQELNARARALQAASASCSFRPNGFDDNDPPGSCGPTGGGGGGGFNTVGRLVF
Method in brief: as §1

USP39 = target: T3, USP39 (UniProt Q53GS9)
T3 sequence (whole entry): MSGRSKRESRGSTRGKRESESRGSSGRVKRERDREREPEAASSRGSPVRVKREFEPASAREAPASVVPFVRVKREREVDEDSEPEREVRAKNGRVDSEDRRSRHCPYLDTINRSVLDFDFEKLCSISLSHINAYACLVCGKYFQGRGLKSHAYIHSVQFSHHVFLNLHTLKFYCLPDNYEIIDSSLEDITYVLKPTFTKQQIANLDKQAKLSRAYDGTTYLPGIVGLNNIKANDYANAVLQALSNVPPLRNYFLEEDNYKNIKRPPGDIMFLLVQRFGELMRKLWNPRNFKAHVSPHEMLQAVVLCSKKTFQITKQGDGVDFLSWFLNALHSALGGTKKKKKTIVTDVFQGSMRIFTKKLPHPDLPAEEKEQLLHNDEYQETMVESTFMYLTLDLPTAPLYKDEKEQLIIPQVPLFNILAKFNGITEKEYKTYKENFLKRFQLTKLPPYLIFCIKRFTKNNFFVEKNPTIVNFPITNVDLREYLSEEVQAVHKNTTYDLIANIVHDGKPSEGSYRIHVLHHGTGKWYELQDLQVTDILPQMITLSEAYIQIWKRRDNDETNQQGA
Method in brief: as §1

USP4 = target: T4, USP4 (UniProt Q13107)
T4 sequence (whole entry): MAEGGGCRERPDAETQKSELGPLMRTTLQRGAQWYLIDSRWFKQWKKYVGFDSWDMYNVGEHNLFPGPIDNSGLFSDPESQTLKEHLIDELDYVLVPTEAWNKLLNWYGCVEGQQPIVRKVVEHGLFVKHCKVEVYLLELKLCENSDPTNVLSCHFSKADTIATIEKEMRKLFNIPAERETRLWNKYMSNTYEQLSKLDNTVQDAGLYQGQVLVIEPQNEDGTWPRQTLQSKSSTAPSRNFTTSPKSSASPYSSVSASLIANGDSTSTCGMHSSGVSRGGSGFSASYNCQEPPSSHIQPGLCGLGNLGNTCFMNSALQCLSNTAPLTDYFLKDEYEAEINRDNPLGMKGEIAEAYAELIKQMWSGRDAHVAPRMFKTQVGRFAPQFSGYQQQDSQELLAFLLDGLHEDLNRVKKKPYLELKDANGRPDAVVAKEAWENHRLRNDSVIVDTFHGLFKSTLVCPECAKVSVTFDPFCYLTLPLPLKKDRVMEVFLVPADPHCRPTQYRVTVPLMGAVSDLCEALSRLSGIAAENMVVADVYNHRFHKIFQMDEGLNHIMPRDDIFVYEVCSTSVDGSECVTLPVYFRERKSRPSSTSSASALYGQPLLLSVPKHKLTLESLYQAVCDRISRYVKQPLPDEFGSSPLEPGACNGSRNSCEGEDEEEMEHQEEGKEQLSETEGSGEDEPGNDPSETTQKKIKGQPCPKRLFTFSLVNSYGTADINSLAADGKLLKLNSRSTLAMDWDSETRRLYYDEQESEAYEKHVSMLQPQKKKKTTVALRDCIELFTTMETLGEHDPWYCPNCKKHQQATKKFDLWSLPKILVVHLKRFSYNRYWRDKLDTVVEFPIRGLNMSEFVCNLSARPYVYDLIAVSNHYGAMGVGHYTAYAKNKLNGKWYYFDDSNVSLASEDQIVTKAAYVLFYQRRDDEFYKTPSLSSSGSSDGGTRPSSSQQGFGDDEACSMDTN
Method in brief: as §1

Measured: log2 ratio of Biotin-Ahx-Ub-VS probe labelling

Cc1cccc(C(CNC(=O)CCl)N2CCOCC2)c1.Cl (stereo not given)
inactive: USP34 -0.0673 | USP36 0.0549 | USP38 -0.0229 | USP39 -0.116 | USP4 -0.165
